Results reported in PubChem BioAssay (NCI).
Values joined by “and” are separate entries in the source; they are usually repeats but may differ in a detail not shown here. Identical values can stand only once. The panel holds about 79,000 compounds, 15% with a hit somewhere; the sample as a whole holds those more often. Active and inactive are the calls of the source. Rule as the data show it: active = growth inhibition above about 70%; inactive = the rest.

Assays:
[1] = NCI Yeast Anticancer Drug Screen. Data for the rad52 strain (AID 147);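 also: 0% = growth of vehicle-treated control cultures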; settings: S. cerevisiae rad52 mutant growth inhibition, stronger effect = higher value
Summary of the method: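 Genetically altered yeast (DNA damage repair defect) treated with compound; inhibition calculated relative to vehicle.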

[2] = NCI Yeast Anticancer Drug Screen. Data for the wt1 strain (AID 149);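 also: 0% = growth of vehicle-treated wt1 cultures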; settings: S. cerevisiae wt1 strain (SPY 50644) growth inhibition, stronger effect = higher value
Summary of the method: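 Compounds are added to wt1 yeast cultures. Growth is then measured. Inhibition is expressed relative to vehicle-treated controls.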

[3] = NCI Yeast Anticancer Drug Screen. Data for the rad50EPP+ strain (AID 151);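 also: 0% = growth of vehicle-treated control cultures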; settings: S. cerevisiae rad50 mutant strain, stronger effect = higher value
Summary of the method: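 Strain rad50EPP+; compound exposure; % growth inhibition vs vehicle.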

[4] = NCI Yeast Anticancer Drug Screen. Data for the mgt1 strain (AID 153); settings: S. cerevisiae mgt1 mutant growth inhibition, stronger effect = higher value
Summary of the method: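 Read-out: yeast growth inhibition vs vehicle control. Strain mgt1, drawn from a panel altered in DNA damage repair or cell cycle control.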

[5] = NCI Yeast Anticancer Drug Screen. Data for the rad50 strain (AID 155);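 also: 0% = growth of vehicle-only cultures of the same strain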; settings: S. cerevisiae rad50 strain growth inhibition, stronger effect = higher value
Summary of the method: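 Inhibition values express reduced yeast growth in compound-treated cultures relative to vehicle-treated controls.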

[6] = NCI Yeast Anticancer Drug Screen. Data for the mec2-1 strain (AID 157); settings: S. cerevisiae mec2-1 strain, stronger effect = higher value
Summary of the method: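 Cells of the genetically defined mec2-1 yeast strain are incubated with test compound. Inhibition of growth is calculated against vehicle-treated controls.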

[7] = NCI Yeast Anticancer Drug Screen. Data for the rad14 strain (AID 159);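 also: 0% = growth of vehicle-treated control cultures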; settings: S. cerevisiae rad14 strain growth inhibition, stronger effect = higher value
Summary of the method: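 A mutant yeast strain defective in DNA damage repair is treated with compound; inhibition of its growth is scored against untreated, vehicle-exposed cultures.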

[8] = NCI Yeast Anticancer Drug Screen. Data for the cln2 rad14 strain (AID 165);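 also: 0% = growth equal to vehicle treated cultures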; settings: S. cerevisiae cln2 rad14 strain, stronger effect = higher value
Summary of the method: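 The screen exposed genetically defined yeast (cln2 rad14) to test compounds and scored growth inhibition relative to vehicle-treated controls.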

[9] = NCI Yeast Anticancer Drug Screen. Data for the bub3 strain (AID 167); settings: S. cerevisiae bub3 mutant strain, stronger effect = higher value
Summary of the method: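 Steps: expose the mutant yeast strain to compound; grow alongside vehicle-treated cultures; measure growth; express inhibition against the vehicle cultures.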

[10] = NCI Yeast Anticancer Drug Screen. Data for the wt2 strain (AID 169);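 also: 0% = growth of vehicle-treated yeast cultures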; settings: S. cerevisiae wt2 strain growth inhibition, stronger effect = higher value
Summary of the method: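 Steps: yeast strain treated with compound; growth recorded; inhibition calculated relative to cultures given vehicle alone.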

[11] = NCI Yeast Anticancer Drug Screen. Data for the mlh1 strain (AID 171);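 also: 0% = growth of vehicle-treated control cultures of the same strain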; settings: S. cerevisiae mlh1 strain growth inhibition, stronger effect = higher value
Summary of the method: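 Yeast screen: mutant strain plus compound, growth scored against vehicle control wells.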

[12] = NCI Yeast Anticancer Drug Screen. Data for the sgs1 strain (AID 173);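 also: 0% = growth of vehicle-only control cultures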; settings: S. cerevisiae sgs1 mutant, stronger effect = higher value
Summary of the method: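 Inhibition of yeast growth served as the measure. The mutant strain was treated with each compound, and growth was normalised to cultures receiving vehicle alone.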

[13] = NCI Yeast Anticancer Drug Screen. Data for the mlh1 rad18 strain (AID 175); settings: S. cerevisiae mlh1 rad18 strain growth inhibition, stronger effect = higher value
Summary of the method: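 Compound-treated yeast growth, normalised to vehicle controls. Strain bears defined DNA repair mutations.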

[14] = NCI Yeast Anticancer Drug Screen. Data for the rad18 strain (AID 177); settings: S. cerevisiae rad18 mutant growth inhibition, stronger effect = higher value
Summary of the method: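 Inhibition values reflect reduced yeast growth compared with vehicle-treated controls, using a strain engineered with a DNA damage repair defect.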

[15] = at 5.0 µM (retest, dose inferred, filed as 0.5)
[16] = at 50.0 µM (retest, dose inferred, filed as 5.0)

Measured: growth inhibition

O=S(=O)(O)c1ccc(Cl)cc1.[Cd]
inactive: [1]; at 1.2 µM 3% | [1]; at 3.7 µM 9% | [1]; at 11.0 µM 35% | [1]; at 33.0 µM 50% | [1]; at 100.0 µM 66% | [2]; at 1.2 µM 2% | [2]; at 3.7 µM 11% | [2]; at 11.0 µM 25% | [2]; at 33.0 µM 55% | [3]; at 1.2 µM 9% | [3]; at 3.7 µM 14% | [3]; at 11.0 µM 23% | [3]; at 33.0 µM 56% | [4]; at 1.2 µM 0% | [4]; at 3.7 µM 15% | [4]; at 11.0 µM 27% | [4]; at 33.0 µM 55% | [5]; at 1.2 µM -2% | [5]; at 3.7 µM 15% | [5]; [15] 25% | [5]; at 11.0 µM 47% | [5]; [16] 46% | [5]; at 50.0 µM 57.1% | [6]; at 1.2 µM -2% | [6]; at 3.7 µM 5% | [6]; [15] 6% | [6]; at 11.0 µM 14% | [6]; at 33.0 µM 25% | [6]; [16] 46% | [6]; at 50.0 µM 39.4% | [6]; at 100.0 µM 37% | [7]; at 1.2 µM -2% | [7]; at 3.7 µM 18% | [7]; at 11.0 µM 48% | [8]; [15] 8% | [8]; [16] 11% | [8]; at 50.0 µM 21.4% | [9]; at 1.2 µM -8% | [9]; at 3.7 µM 8% | [9]; [15] -6% | [9]; at 11.0 µM 6% | [9]; at 33.0 µM 19% | [9]; [16] 27% | [9]; at 50.0 µM 2.7% | [9]; at 100.0 µM 30% | [10]; at 1.2 µM 2% | [10]; at 3.7 µM 11% | [10]; at 11.0 µM 20% | [10]; at 33.0 µM 32% | [10]; at 100.0 µM 44% | [11]; at 1.2 µM -1% | [11]; at 3.7 µM 7% | [11]; at 11.0 µM 17% | [11]; at 33.0 µM 50% | [12]; at 1.2 µM 2% | [12]; at 3.7 µM 10% | [12]; at 11.0 µM 17% | [12]; at 33.0 µM 29% | [12]; at 100.0 µM 44% | [13]; [15] 24% | [13]; [16] 47% | [13]; at 50.0 µM 59% | [14]; at 1.2 µM 0% | [14]; at 3.7 µM 8% | [14]; at 11.0 µM 23% | [14]; at 33.0 µM 44% | [14]; at 100.0 µM 51%
active: [2]; at 100.0 µM 73% | [3]; at 100.0 µM 75% | [4]; at 100.0 µM 77% | [5]; at 33.0 µM 73% | [5]; at 100.0 µM 84% | [7]; at 33.0 µM 71% | [7]; at 100.0 µM 86% | [11]; at 100.0 µM 82%

O=C(O)C1C2c3ccccc3C(c3ccccc32)C1C(=O)O (stereo not given)
inactive: [1]; at 1.2 µM -1% | [1]; at 3.7 µM -1% | [1]; at 11.0 µM 2% | [1]; at 33.0 µM 0% | [1]; at 100.0 µM 11% | [2]; at 1.2 µM -3% | [2]; at 3.7 µM -3% | [2]; at 11.0 µM -2% | [2]; at 33.0 µM -1% | [2]; at 100.0 µM -2% | [3]; at 1.2 µM -4% | [3]; at 3.7 µM -3% | [3]; at 11.0 µM 2% | [3]; at 33.0 µM -3% | [3]; at 100.0 µM -4% | [4]; at 1.2 µM -3% | [4]; at 3.7 µM -2% | [4]; at 11.0 µM -2% | [4]; at 33.0 µM -2% | [4]; at 100.0 µM 0% | [5]; at 1.2 µM 0% | [5]; at 3.7 µM 4% | [5]; [15] 7% | [5]; at 11.0 µM 4% | [5]; at 33.0 µM 3% | [5]; [16] 47% | [5]; at 50.0 µM 52.6% and -32.8% | [5]; at 100.0 µM 12% | [6]; at 1.2 µM -2% | [6]; at 3.7 µM -5%
